Compound activity from PubChem BioAssay.
Hits are enriched below; roughly 4.7% of the tested compounds scored in any of these assays.
TRHR enhancer – allosterically enhances the human TRH receptor; P34981; TRHR cells, fluo-8 calcium fluorescence, EC20 TRH enhancement; enhancement, % at 2 µM; 0.66% of 360,000 active; AID 493056; in the data active means enhancement above about 30%
Target sequence (P34981 whole entry, looked up): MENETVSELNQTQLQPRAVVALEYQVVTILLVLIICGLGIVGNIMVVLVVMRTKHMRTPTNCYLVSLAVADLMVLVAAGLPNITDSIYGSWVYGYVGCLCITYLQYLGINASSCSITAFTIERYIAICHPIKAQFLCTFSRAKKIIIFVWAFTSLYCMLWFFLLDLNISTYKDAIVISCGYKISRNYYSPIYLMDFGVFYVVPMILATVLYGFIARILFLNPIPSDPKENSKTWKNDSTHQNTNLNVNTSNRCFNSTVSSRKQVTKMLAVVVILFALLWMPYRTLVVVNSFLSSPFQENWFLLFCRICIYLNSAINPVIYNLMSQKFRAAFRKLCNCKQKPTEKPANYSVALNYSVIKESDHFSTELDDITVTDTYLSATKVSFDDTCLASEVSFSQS
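TRHR-expressing cells loaded with fluo-8 calcium dye were read kinetically (ex 480/em 530) during compound addition, then stimulated with an EC20 of TRH (10 nM final). Enhancement of the Gq-mediated intracellular calcium response was scored.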
TRHR ag – activates the human TRH receptor. TRHR cells, calcium flux fluo-8, FDSS agonist mode. activation, % at 2 µM. 0.18% of 360,000 active. AID 493084
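Read-out: compound-evoked intracellular calcium rise in TRHR cells, fluo-8 dye, kinetic FDSS fluorescence at 1 s/cycle following a 10-cycle baseline. Cells cultured overnight before dye loading (30 min–1.5 h, RT).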
D1 agonist – activates the human D1 dopamine receptor; activation, % at 2 µM; 1% of 360,000 active; AID 504660; P21728; HEK293 T-REx D1 cells, calcium flux, agonist mode
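Tetracycline-induced HEK293 TREx D1 cells, force-coupled to calcium signalling, were dye-loaded with a no-wash calcium kit. Compound was pin-added after a 10 s baseline. Fluorescence was read kinetically at 1 cycle/s for 180 s, with calcium rises flagged as agonism.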
D1 antag – human D1 dopamine receptor antagonism; AID 504652; 3.2% of 360,000 active; HEK293 TREx D1 cells, calcium flux, dopamine EC80; active compounds read low; P21728; activity change, negative = inhibition, % at 10 µM; in the data active means activity change below about -30%
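HEK293 T-REx cells expressing inducible, force-coupled D1 receptor; no-wash Ca dye, 30–90 min RT. Cmpd → 180 s read at 1 Hz → EC80 DA → 180 s read.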
D1 potentiator – enhances dopamine response at the human D1 receptor. P21728. potentiation, % at 10 µM. AID 504651. HEK293 TREx D1 cells, calcium flux, dopamine EC20 potentiation. 0.036% of 360,000 active; in the data active means potentiation above about 30%
A number is an active result. Unless noted, no stated cut-off is given here; in the data, active means activation above about 30%; inactive means the rest.

Nc1nonc1C(=O)NCCNCc1ccccc1OCc1ccc(F)cc1 was read as TRHR enhancer inactive, TRHR ag inactive, D1 agonist 30, D1 antag inactive and D1 potentiator inactive.
Cc1ccc(OC(C)C(=O)N2CCN(CCc3ccncc3)CC2)cc1C (stereo not given) was read as TRHR enhancer inactive, TRHR ag inactive, D1 agonist inactive, D1 antag inactive and D1 potentiator inactive.
`O=C(Nc1cccc(F)c1)NC1CC2CCCC(C1)N2C1CC1` (stereo not given) gave TRHR enhancer inactive, TRHR ag inactive, D1 agonist inactive, D1 antag -34 and D1 potentiator inactive.
Screening O=C(Oc1ccc(C(=S)N2CCOCC2)cc1)c1ccc([N+](=O)[O-])cc1[N+](=O)[O-] returned TRHR enhancer inactive, TRHR ag inactive, D1 agonist inactive, D1 antag inactive and D1 potentiator inactive.
Screening Cc1ccccc1-c1noc(-c2ccc(Cl)cc2)n1 returned TRHR enhancer inactive, TRHR ag inactive, D1 agonist inactive, D1 antag inactive and D1 potentiator inactive.
`O=C(O)C1C2CCC(O2)C1C(=O)Nc1ccc(OC(F)F)cc1` (stereo not given) gave TRHR enhancer inactive, TRHR ag inactive, D1 agonist inactive, D1 antag inactive and D1 potentiator inactive.
For O=C1CCCC(=O)N1c1ccc(N2CCN(c3ccccc3)CC2)c([N+](=O)[O-])c1 the results were TRHR enhancer inactive, TRHR ag inactive, D1 agonist inactive, D1 antag -45.6 and D1 potentiator inactive.
`Cc1ccc(S(=O)(=O)N2CCCC2C(=O)OCc2nc3ccccc3s2)cc1` (stereo not given) gave TRHR enhancer inactive, TRHR ag inactive, D1 agonist 45, D1 antag inactive and D1 potentiator inactive.
Screening CCC(=O)N1CCc2cc(CNC(=O)c3cccc(N(C)C)c3)ccc21 returned TRHR enhancer 35, TRHR ag inactive, D1 agonist inactive, D1 antag inactive and D1 potentiator inactive.
For CCOc1ccc(-n2c(C)nc3cc(C(=O)NCCCN4CCOCC4)ccc32)cc1 the results were TRHR enhancer inactive, TRHR ag inactive, D1 agonist inactive, D1 antag -52 and D1 potentiator inactive.
Screening O=C(/C=C/c1cn(CC(O)CN2CCOCC2)c2ccccc12)c1cccs1 (stereo not given) returned TRHR enhancer inactive, TRHR ag 31.5, D1 agonist inactive, D1 antag -80.9 and D1 potentiator inactive.
Nc1nc2c(ncn2[C@H]2C[C@H](O)[C@@H](CO)O2)c(=O)[nH]1 was read as TRHR enhancer inactive, TRHR ag inactive, D1 agonist inactive, D1 antag -30 and D1 potentiator inactive.
Screening CC(=O)c1cccc(NC(=O)COc2nsnc2N2CCOCC2)c1 returned TRHR enhancer inactive, TRHR ag inactive, D1 agonist inactive, D1 antag -35.3 and D1 potentiator inactive.
For CC(C)c1ccc2[nH]c3c(c2c1)[C@@H]1CCN2C(=O)CCC[C@H](C3)[C@H]12 the results were TRHR enhancer inactive, TRHR ag inactive, D1 agonist inactive, D1 antag inactive and D1 potentiator inactive.
N#CC1(Nc2ccccc2)C(=O)Nc2ccccc21 (stereo not given) was read as TRHR enhancer inactive, TRHR ag inactive, D1 agonist inactive, D1 antag inactive and D1 potentiator inactive.
O=C1COc2ccc(N3C(=O)C=CC3=O)cc2N1 was read as TRHR enhancer inactive, TRHR ag inactive, D1 agonist inactive, D1 antag inactive and D1 potentiator inactive.
For CCN(CC)c1ccc(/C=C2/C(=O)ON=C2C)cc1 the results were TRHR enhancer inactive, TRHR ag inactive, D1 agonist inactive, D1 antag inactive and D1 potentiator inactive.
For CC1CC(C)CN(C(=O)COC(=O)c2ccc3ccccc3n2)C1 (stereo not given) the results were TRHR enhancer inactive, TRHR ag inactive, D1 agonist inactive, D1 antag -37 and D1 potentiator inactive.
Screening COc1ccc(CNc2ncnc3c2[nH]c2cc(OC)c(OC)cc23)cc1 returned TRHR enhancer inactive, TRHR ag inactive, D1 agonist inactive, D1 antag inactive and D1 potentiator inactive.
O=C(COc1ccccc1)NC(=S)Nc1cccc2cc(O)ccc12 was read as TRHR enhancer inactive, TRHR ag inactive, D1 agonist 35, D1 antag inactive and D1 potentiator inactive.
Screening N#Cc1ccc2c(c1)C[C@]1(c3ccsc3)OC3=C(C(=O)OC4(CCCCC4)C3)C2O1 returned TRHR enhancer inactive, TRHR ag inactive, D1 agonist inactive, D1 antag -32 and D1 potentiator inactive.
`Cn1c2ccccc2c(=O)c2c(=O)n(C3CCCCC3)c(-c3ccco3)nc21` gave TRHR enhancer inactive, TRHR ag inactive, D1 agonist 105.8, D1 antag inactive and D1 potentiator inactive.
For O=C1C2C(C(=O)N1/N=C/c1cc(Br)cc([N+](=O)[O-])c1O)C1C=CC2C12CC2 (stereo not given) the results were TRHR enhancer inactive, TRHR ag inactive, D1 agonist inactive, D1 antag -30.9 and D1 potentiator inactive.
`Cc1ccc(C)c(N2CCN(C(=O)C3CCN(C(=O)c4cc5sccc5n4C)CC3)CC2)c1` gave TRHR enhancer inactive, TRHR ag inactive, D1 agonist inactive, D1 antag -65 and D1 potentiator inactive.
O=C(NN=C1CCCC1)NC1CCCCC1 was read as TRHR enhancer inactive, TRHR ag inactive, D1 agonist inactive, D1 antag inactive and D1 potentiator inactive.
O=C(CCCC(=O)OCC(=O)c1cccs1)Nc1ccc(Oc2ccccc2)cc1 was read as TRHR enhancer inactive, TRHR ag inactive, D1 agonist inactive, D1 antag -42 and D1 potentiator inactive.
Cc1ccc(-c2nc(S(=O)(=O)c3ccc(C)cc3)c(SCC(=O)NC3CCCCC3)o2)cc1 was read as TRHR enhancer inactive, TRHR ag inactive, D1 agonist inactive, D1 antag inactive and D1 potentiator inactive.
`CCOc1ccc(Nc2ncnc3c2c(-c2ccccc2)cn3-c2cccc(C)c2)cc1` gave TRHR enhancer inactive, TRHR ag inactive, D1 agonist inactive, D1 antag inactive and D1 potentiator inactive.
`CC1CCN(c2ncnc3c2c(-c2ccccc2)cn3-c2ccc(Br)cc2)CC1` gave TRHR enhancer inactive, TRHR ag inactive, D1 agonist inactive, D1 antag inactive and D1 potentiator inactive.
CN(C(=O)COC(=O)c1c2c(nc3ccccc13)/C(=C/c1cccc([N+](=O)[O-])c1)CCC2)C1CCS(=O)(=O)C1 (stereo not given) was read as TRHR enhancer inactive, TRHR ag inactive, D1 agonist inactive, D1 antag inactive and D1 potentiator inactive.
Screening CCC(=O)OCc1c(C(F)(F)F)nn(C)c1Sc1ccc(Cl)cc1 returned TRHR enhancer inactive, TRHR ag inactive, D1 agonist inactive, D1 antag -33 and D1 potentiator inactive.
